According to PubChem BioAssay AID540299 (ICCB-Longwood Screening Facility, Harvard Medical School, 2011):
Among all 100,000 compounds or so, about 440 (0.44%) were called active. The sample holds actives, similar compounds and a random draw of the others, so the mix is not that of the screen. A number with no mark means an inactive call. Rule as the data show it: active = inhibition above about 21% (passing the limit was not always enough); inactive = the rest.

biological target: 1,4-dihydroxy-2-naphthoyl-CoA synthase (Mycobacterium tuberculosis (strain ATCC 25618 / H37Rv)) (UniProt P9WNP5); test: M. tuberculosis MenB inhibitors, primary screen, biochemical, absorbance (AID 540299); settings: MenB enzyme assay, absorbance read-out; hits give high values; concentration not given here
Sequence (P9WNP5 whole entry, looked up): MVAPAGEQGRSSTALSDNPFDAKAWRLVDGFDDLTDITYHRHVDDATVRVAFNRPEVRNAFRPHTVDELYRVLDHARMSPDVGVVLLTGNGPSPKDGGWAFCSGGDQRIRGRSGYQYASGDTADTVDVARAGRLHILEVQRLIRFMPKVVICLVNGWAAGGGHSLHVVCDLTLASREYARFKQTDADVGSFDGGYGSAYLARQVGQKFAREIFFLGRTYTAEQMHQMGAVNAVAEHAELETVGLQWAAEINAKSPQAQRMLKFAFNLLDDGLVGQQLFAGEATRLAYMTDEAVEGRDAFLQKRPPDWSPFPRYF

Row | Structure (SMILES) | inhibition
1 | COCCN=c1scc(-c2ccco2)n1/N=C/c1ccc(OC)cc1 | -60.5%
2 | O=C1C2N=NN(CC(=O)N(c3ccccc3)c3ccccc3)C2C(=O)N1c1ccc(Cl)cc1 (configuration not stated) | -6.55%
3 | CC1CCCC(NC(=O)COC(=O)c2cccc(S(=O)(=O)N(C)C)c2)C1C (configuration not stated) | -17.8%
4 | OC(COc1ccc(Cl)cc1)C(O)C(O)c1cnn(-c2ccccc2)n1 (configuration not stated) | -25.4%
5 | O=C(O)C1CCCN(C(=O)c2cnn(-c3ccccc3)c2-n2cccc2)C1 (configuration not stated) | 1.1%
6 | Cc1cc(NC(=O)[C@H](C)NC(=O)c2ccco2)ccc1Br | 0.245%
7 | O=C1CCC(=O)N1CNc1ccc(-c2ccccc2)cc1 | -8.33%
8 | Cc1ccc(-c2csc3ncnc(NCCO)c23)cc1 | -19.8%
9 | Cc1oc(-c2ccc(Cl)cc2)nc1CSCC(=O)N1CCc2ccccc21 | 8.32%
10 | CCOC(=O)c1ccc2c(c1)[nH]c(=O)c(=O)n2CC | 5.07%
11 | Cc1cccc(-n2nnnc2SCC(=O)c2c[nH]c3ccccc23)c1 | -3.22%
12 | CC(C)c1ccc(-c2noc(C3CCCN(S(C)(=O)=O)C3)n2)cc1 (configuration not stated) | 29.2% (active)
13 | O=C(COn1nnc2ccccc21)N1CCC(Cc2ccccc2)CC1 | -32.5%
14 | CCn1nnnc1SCC(=O)c1ccc(C)cc1C | 33.1% (active)
15 | CC(Sc1nnnn1C)C(=O)C12CC3CC(CC(C3)C1)C2 (configuration not stated) | -36%
16 | CC1Sc2nnc(-c3ccc(OC(F)F)cc3)n2N=C1c1ccc(NS(C)(=O)=O)cc1 (configuration not stated) | -9.43%
17 | CC(C)(C)c1oc2cc(Br)c(O)cc2c1C(=O)O | -32.6%
18 | CC1CCCCN1CC(=O)Nc1cc(C(C)(C)C)nn1-c1ccccc1 (configuration not stated) | 7.46%
19 | CC1C(=O)N2CCCc3cc(S(=O)(=O)NCc4ccc(F)cc4)cc1c32 (configuration not stated) | -7.22%
20 | COc1ccc(N(CCC#N)S(=O)(=O)c2ccc(Cl)cc2)cc1 | 34.8% (active)
21 | O=CN/N=C/c1cn(-c2cccs2)nc1-c1ccccc1 | -3.73%

Row | Structure (SMILES) | inhibition
22 | CCNc1nnc(-c2ccc(C)cc2)s1 | -8.94%
23 | CC1(C)CC(=O)C2=C(C1)N=C1SCCC(=O)N1C2c1ccc(Br)cc1 (configuration not stated) | -1.14%
24 | Cc1ccc(NC(=O)CC(C)S(=O)(=O)c2ccc3c(c2)SCC(=O)N3)cc1 (configuration not stated) | -27.7%
25 | Oc1ccc(-c2cccc(-c3ccc(O)cc3)c2)cc1 | -21.5%
26 | Clc1cccc(Nc2nnc(-c3ccc(Br)cc3)o2)c1 | 1.27%
27 | CS(=O)(=O)Cc1ccccc1 | 28.2% (active)
28 | COc1cccc(NC(=O)CC2CCCCC2)c1 | -13.2%
29 | CCOC(=O)CN1CCC(n2nnc3cc(C(F)(F)F)ccc32)CC1 | 40.1% (active)
30 | O=C(O)c1ccc(NC(=O)C2CC2)cc1 | 0%
31 | O=C(Cn1c(=O)oc2ccccc21)N(Cc1ccco1)CC1CCCO1 (configuration not stated) | 2.87%
32 | Cc1nc2ccc(NC(=O)CC(C)(C)C)cc2s1 | -7.18%
33 | Cc1ccc2c(c1)c1c3n2CCN(C2CCO2)C3CCC1 (configuration not stated) | -8.76%
34 | COc1ccc(OCCOc2cccc(N)c2)cc1 | -98.6%
35 | CN(C)c1ccc(/C=N/NC(=O)NC23CC4CC(CC(C4)C2)C3)cc1 | -17%
36 | Cn1c(=N)n(CC(=O)C23CC4CC(CC(C4)C2)C3)c2ccccc21 | -12%
37 | CCN(CC)CCn1c2ccccc2c2nc3cc(C(=O)O)ccc3nc21 | -8.07%
38 | O=S(=O)(/C=C/c1ccccc1)N1CCN(CCc2ccncc2)CC1 | -2.97%
39 | Cc1ccc2[nH]c(=O)c(C(c3nnnn3C3CCCC3)N(C)C3CCCCC3)cc2c1 (configuration not stated) | 3.2%
40 | CCN(CC)c1ccc2cc(C(N)=O)/c(=N\NC(=O)c3ccccc3)oc2c1 | -13.9%
41 | O=C(COC(=O)Cn1[nH]c(=O)c2ccccc2c1=O)Nc1ncc(Cl)cc1Cl | 1.74%
42 | O=C(Cn1cc(C(F)(F)F)ccc1=O)Nc1ccc(S(=O)(=O)N2CCCC2)cc1 | 17%

Row | Structure (SMILES) | inhibition
43 | O=C(c1ccco1)N1CCCCCCC1 | 1.17%
44 | CCc1ccc(-c2nnn(Cc3nn[nH]n3)n2)cc1 | 42.6% (active)
45 | Oc1ccc(SSc2ccc(O)cc2)cc1 | 40.7% (active)
46 | Cc1ccc2c(c1)cc(CN(Cc1ccco1)C(=O)c1ccccc1)c1nnnn12 | 32.8% (active)
47 | CCCC(=O)N1CCN(c2ccc(NC(=O)c3cccc(C)c3OC)cc2Cl)CC1 | -14.8%
48 | COc1cc(C)cc(CN2CCN(S(=O)(=O)c3ccccc3C#N)CC2)c1O | -41.6%
49 | COC(=O)c1c(NC(=O)CCN2CCOCC2)sc2c1CCCC2 | -12.6%
50 | O=C(OCc1ccc(-c2cc(C(F)(F)F)cc(C(F)(F)F)c2)o1)c1ccc2c(c1)CCO2 | -6.53%
51 | c1cc(-c2nn[nH]n2)ccc1CN1CCCCC1 | -0.56%
52 | CC1CCNC(c2cccn2C)CC1 (configuration not stated) | -2.11%
53 | Cc1ccc(Cn2c(=O)c3ccccc3n3c(SCC(=O)N(C(C)C)C(C)C)nnc23)cc1 | -3.38%
54 | COc1ccc(S(=O)(=O)N(C)C)cc1 | -20.5%
55 | COc1ccc2nc(SC)[nH]c2c1 | 0.13%
56 | COc1cc(CNC(=O)c2ccc(N(C)C)cc2)cc(OC)c1OC | -9.81%
57 | Oc1ccc(-n2cccc2)cc1 | -10.9%
58 | N#CC1=C(N)/C(=C\c2ccc(Cl)c(Cl)c2)SC1=N | -31%
59 | Cn1nnc(C(O)CNCc2ccc(F)cc2)n1 (configuration not stated) | 29.6% (active)
60 | Cc1ccccc1Cn1nnc(-c2ccncc2)n1 | -48.5%
61 | Cc1nnc(NC(=O)CSc2nnc(CNC(=O)c3ccccc3F)n2C)s1 | 27.8%
62 | COc1nc2nonc2nc1OC | 26.7%
